Laboratory results published in publication PMC4336329 (PLoS ONE, 2015).
Screen size: about 310,000 compounds; about 14,000 (4.5%) showed an effect of 50% or more. Effects have a minus sign here. The entries come from a sample that favours strong results as a whole.

molecular target: human ether-à-go-go-related gene (hERG) potassium channel (human, UniProt Q12809); test: primary screen, population patch clamp on CHO cells stably expressing hERG; higher = less effect of the substance
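Note: peak tail current of the secondary pulse compared with the same well before compound.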

human ether-à-go-go-related gene (hERG) potassium channel, sequence (Q12809 whole entry, looked up): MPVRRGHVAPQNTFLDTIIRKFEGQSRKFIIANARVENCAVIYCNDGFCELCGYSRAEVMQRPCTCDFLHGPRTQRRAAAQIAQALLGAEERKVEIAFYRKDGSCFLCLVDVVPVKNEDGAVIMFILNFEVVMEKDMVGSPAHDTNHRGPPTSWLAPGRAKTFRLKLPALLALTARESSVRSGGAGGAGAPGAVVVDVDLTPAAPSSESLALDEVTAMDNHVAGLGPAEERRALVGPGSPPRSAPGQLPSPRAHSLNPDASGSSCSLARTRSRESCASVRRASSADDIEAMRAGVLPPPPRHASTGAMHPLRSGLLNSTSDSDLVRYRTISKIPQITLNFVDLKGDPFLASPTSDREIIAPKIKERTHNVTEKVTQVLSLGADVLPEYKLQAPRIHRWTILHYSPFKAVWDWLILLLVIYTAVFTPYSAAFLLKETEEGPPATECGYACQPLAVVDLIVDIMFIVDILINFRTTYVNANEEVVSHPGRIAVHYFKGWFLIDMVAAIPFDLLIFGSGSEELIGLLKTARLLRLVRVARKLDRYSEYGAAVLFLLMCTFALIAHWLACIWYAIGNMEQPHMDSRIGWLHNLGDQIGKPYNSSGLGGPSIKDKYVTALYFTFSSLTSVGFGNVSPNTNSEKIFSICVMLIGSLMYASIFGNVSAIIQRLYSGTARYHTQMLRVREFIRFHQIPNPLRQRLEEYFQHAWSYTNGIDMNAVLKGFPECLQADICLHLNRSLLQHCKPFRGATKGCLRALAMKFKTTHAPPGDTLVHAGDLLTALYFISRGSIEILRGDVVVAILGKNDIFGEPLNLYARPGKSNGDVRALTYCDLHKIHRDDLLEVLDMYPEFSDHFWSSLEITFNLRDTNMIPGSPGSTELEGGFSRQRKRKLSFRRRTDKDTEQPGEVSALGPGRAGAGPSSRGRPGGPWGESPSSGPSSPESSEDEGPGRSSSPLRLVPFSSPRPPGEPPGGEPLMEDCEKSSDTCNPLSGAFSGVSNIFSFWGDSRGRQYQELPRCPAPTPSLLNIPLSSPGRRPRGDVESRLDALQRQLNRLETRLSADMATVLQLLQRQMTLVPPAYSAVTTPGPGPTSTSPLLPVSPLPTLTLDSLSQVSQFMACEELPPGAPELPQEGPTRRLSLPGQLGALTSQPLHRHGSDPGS

Structure (SMILES) | hERG current change (%, negative = inhibition) at 10uM [%]
Nc1nc(-c2ccc(Cl)cc2)nnc1-c1ccc(Br)cc1 | 41
Cc1c(CN(C)C(=O)c2ccc(Br)o2)cnn1C | -7.89
CS(=O)(=O)Nc1cccc(C2=NN(S(C)(=O)=O)C(c3ccccc3)C2)c1 (stereo not drawn) | -30.9
CCN(Cc1ccccc1)c1ccc(/C=N/N=C(N)N)cc1 | -25
CC(NS(=O)(=O)c1ccc(OCC(=O)Nc2cccc([N+](=O)[O-])c2)cc1)c1ccccc1 (stereo not drawn) | 3.21
CCOC(=O)c1c(-c2ccc(OC)cc2)oc2ccc(OC(=O)N(C)C)cc12 | 10.1
Cc1cc(C)c(Cn2c3ccccc3c3cnn(CC(=O)NCCN4CCOCC4)c(=O)c32)c(C)c1 | 2.31
Cl.N=c1sccn1CC(=O)Nc1ccccc1-c1ccccc1 | -2.05
Cc1ccn2c(=O)nc(SCC(=O)N3CCC(Cc4ccccc4)CC3)nc2c1 | -55.6
CCc1cc(C(=O)OC)c(NC(=O)CSc2nccn2C)s1 | -56.9
Cc1cccc(-n2nc([N+](=O)[O-])c(N3CCN(C(=O)c4ccco4)CC3)[n+]2[O-])c1 | -68.7
CC1(C)CC(=O)C=C(NCCN2CCN(C(=O)Nc3ccc(Cl)c(Cl)c3)CC2)C1 | -24
CCCCC[C@H](O)/C=C/C1=C(CCCCCCC(=O)O)C(=O)CC1 | 17.9
CC(C)=CC(=O)OCC(=O)Nc1cc([N+](=O)[O-])ccc1F | 0.461
O=C(CN1CCCCCC1)N/N=C/c1ccc2ccccc2c1 | -64.6
CC(=O)Nc1ccc(NC(=O)C(C)OC(=O)CCC(=O)c2ccc(F)cc2)cc1 (stereo not drawn) | -7.13
Cc1cc(C)c2sc(N(CCCN(C)C)C(=O)c3ccc(S(=O)(=O)N(C)Cc4ccccc4)cc3)nc2c1.Cl | -13.5
C=CCOc1cccc(C2C(C(=O)c3ccc(C)o3)=C(O)C(=O)N2CCCn2ccnc2)c1 (stereo not drawn) | 9.13
COc1cc(Cl)c(S(=O)(=O)NCCCn2ccnc2)cc1Cl | 3.34
Cc1cc(C)c(S(=O)(=O)N2CCCCC2)c(C)c1N(C)S(=O)(=O)c1ccc(Cl)cc1 | 0.393
CS(=O)(=O)N1CCN(c2ccccc2NC(=O)c2ccc(Br)o2)CC1 | -36.3
O=C(C[n+]1cccc(C(=O)Nc2ccccc2)c1)c1ccc([N+](=O)[O-])cc1.[Br-] | -73.1
O=[N+]([O-])c1ccc(Oc2cccc3cccnc23)c([N+](=O)[O-])c1 | -52

Structure (SMILES) | hERG current change (%, negative = inhibition) at 10uM [%]
COc1ccc(Cn2cnc3c(N)c(C)c(C)cc32)cc1 | 5.13
Cn1c2ccccc2c2nnc(SCC(N)=O)nc21 | -7.5
Cc1ccc(S(=O)(=O)Nc2ccc(C(=O)N3CCCC3)cc2)cc1 | -0.474
CC(C)Oc1ccc(N2CC(C(=O)Nc3ccccc3F)CC2=O)cc1 (stereo not drawn) | -17.2
Cc1coc2cc3oc(=O)c(CC(=O)N4C[C@H]5C[C@@H](C4)c4cccc(=O)n4C5)c(C)c3cc12 | -41.5
CCOC(=O)C1CCN(C(=O)Cn2cnc3sc(C)c(S(=O)(=O)N4CCOCC4)c3c2=O)CC1 | -14
COc1cc(C(=O)COC(=O)C2CCN(c3ccc(C(F)(F)F)cn3)CC2)ccc1OC(F)F | -59.1
Cc1c(NC(=O)CSc2nnc(N)s2)c(=O)n(-c2ccccc2)n1C | -10.4
COc1ccc(-c2nc3ccc([N+](=O)[O-])cc3[nH]2)cc1 | 13.5
CCOC(=O)c1oc2ccccc2c1NC(=O)c1ccc(S(=O)(=O)N(C)C)cc1 | 13
COc1ccc(COc2ccsc2C(=O)Nc2ccc(Cl)cc2)cc1 | 7.17
COc1ccc(OCC(=O)OCC(=O)N2CC(=O)Nc3ccccc32)cc1 | -3.16
C(=N\N1CCN(c2ccccn2)CC1)/c1ccccn1 | 13.5
CCc1cc(=O)oc2c(C)c(OCC(=O)N3C[C@H]4C[C@@H](C3)c3cccc(=O)n3C4)ccc12 | 5.08
CC(c1ccon1)N(C)C(=O)CCc1nnc(Cc2ccc(-c3ccccc3)cc2)o1 (stereo not drawn) | -21.7
OC(COc1ccc(Cl)cc1)CN1CCN(c2ccccn2)CC1 (stereo not drawn) | -68
COc1ccc(CNC(=O)C(=O)NCc2cccnc2)cc1 | -6.16
CCc1ccc(NC(=O)C2CCN(S(=O)(=O)c3cnc[nH]3)CC2)cc1 | 9.27
CCN(CC)CCCN(C(=O)c1ccc(F)cc1)c1nc(-c2ccc(OC)cc2)cs1 | -75.1
CC(NC(=O)C1CCN(C(=O)[C@@H]2Cc3ccccc3CN2C(=O)OC(C)(C)C)CC1)c1ccccc1 (stereo partly drawn) | 14
Cc1cccc(NC(=O)c2ccc(-c3ccccc3[N+](=O)[O-])o2)c1 | -55.2
O=C(NCCC1CCCCN1S(=O)(=O)c1ccccc1)C(=O)Nc1ccc(F)cc1F (stereo not drawn) | 2.67
